# Assay outcomes as filed in PubChem.
# This is a sample that favours compounds with a hit; in the whole collection about 4.1% have one here.
# CaV13 FRET inh: Disruptors of the CACNA1D IQ motif to Ca2+-dependent inactivation inhibitor domain association, primary screening, Förster resonance energy transfer in intact living …; HEK cells, CFP/YFP FRET ICDI-IQ, plate reader, 10 min; percent FRET-ratio fall versus neutral wells; inhibition, % at 12.3 µM; actives 0.098% (n = 340,000); AID 743397;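 active means mean replicate inhibition of at least 30% and at least 1% of replicates passing that level; inconclusive means only one of the two criteria is met; inactive means neither criterion is met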;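 further: 0% = median of the neutral control wells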
# PolyA inh: inhibitors of polyadenylation in S. cerevisiae; S. cerevisiae SKY197-pL101 polyadenylation reporter, beta-gal luminescence; efflux-impaired pdr1/pdr3 knockout yeast; score 100 = 6 SD above DMSO; activity score, % at 12 µM; actives 0.02% (n = 300,000); AID 1875;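 active means lowest replicate activity score at least 50, where 100 means six control SD above control mean; inconclusive means lowest score under 50 but half or more replicates reach 50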;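 further: yeast exposed to compound for 9 h at 30 °C; higher score means more reporter readthrough which indicates perturbed polyadenylation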
# IDE cell inh: cellular human IDE inhibition; P14735; HEK cells, FAbetaB cleavage, fluorescence polarization; inhibition, % at 5.59 µM; actives 0.41% (n = 320,000); AID 434962;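 active means percent inhibition above the average of all tested compounds plus 3 SD, set per screening campaign, cut at about 16% in these data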;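 further: IDE supplied by intact live HEK cells; FP after avidin binding of uncleaved biotin substrate so inhibition keeps polarization high; 0% = DMSO wells and 100% = 60 µM reference IDE inhibitor Ii1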
# IDE act: boosts human insulin-degrading enzyme activity in HEK cells | P14735 | FAbeta-B cleavage, fluorescence polarization; 0% vehicle, 100% cell-free pure enzyme wells | activation, % at 5.96 µM | actives 0.073% (n = 340,000) | AID 493087;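 active means activation above the mean of all tested compounds plus 3 SD, set per screening campaign, cut at about 17% in these data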
# PfM18AAP inh: PfM18AAP enzyme inhibition; inhibition, % at 7.35 µM; actives 1.2% (n = 290,000); recombinant PfM18AAP, H-Glu-NHMec fluorogenic cleavage;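 active means inhibition above the campaign mean inhibition over all tested compounds plus 3 SD, cut at about 28% in these data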;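 further: 0% = plate median of test compound wells and 100% = 2 mM ZnCl2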
# ALR inh: blocks human ALR sulfhydryl oxidase activity; P55789; purified ALR, DTT oxidation, H2O2 HRP-luminol luminescence; inhibition, % (concentration not given with the values); actives 3.8% (n = 290,000);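 active means mean replicate inhibition above about 79%, with every replicate also reaching it, limit read from the data; inconclusive means only one of the two criteria met; inactive means mean below limit and not every replicate reaching it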
# Numbers without * were called inactive; ? = inconclusive; . = not tested or not shown; + = active, no number.
SMILES,CaV13 FRET inh,PolyA inh,IDE cell inh,IDE act,PfM18AAP inh,ALR inh
c1cn2cc(-c3ccc4c(c3)OCO4)nc2s1,-9,-10,-7,-10,-5,95*
COC(=O)c1cc(Cl)cc(Cl)c1OS(=O)(=O)N(C)C,-6,-13,2,-1,-7,99*
N#C/C(=C\c1ccc(C(=O)O)cc1)S(=O)(=O)c1cc(Br)ccc1Br,-1,7,-4,-1,-11,92*
CCOC(=O)c1ccc(NC(=O)CSCC(=O)OCC(=O)c2ccccc2)cc1,-3,-2,9,-3,2,100*
O=C(O)c1cc(S(=O)(=O)N2CCN(S(=O)(=O)c3ccccc3)CC2)ccc1Cl,-1,-2,4,1,-6,.
C=CCn1c(=NC(=O)c2ccc(S(=O)(=O)N3CCc4ccccc4C3)cc2)sc2cc(S(N)(=O)=O)ccc21,-5,10,-6,4,3,-2
O=S1c2ccccc2Nc2ccccc21,-11,12,9,-3,.,87*
CN(C)c1ccccc1C(=O)N1CCCC(Nc2ccc(F)cc2)C1 (centres undefined),-3,-2,6,-1,-4,99*
O=C(CCn1c(=S)[nH]c2ccccc2c1=O)N1CCOCC1,-6,3,6,-8,10,85*
CN(C)c1ccc(/C=C/c2cc[n+]([O-])cc2)cc1,.,3,22*,.,6,99*
O=C(O)CCC(=O)NNC(=O)c1ccc([N+](=O)[O-])cc1,-2,14,-2,5,-8,.
O=c1[nH]c(/C=C\c2ccc(O)cc2)nc(O)c1[N+](=O)[O-],-6,15,6,1,9,97*
COc1c(C)cccc1C(=O)Nc1ccc(CN2CCCCC2)cc1,-6,7,8,5,1,94*
O=C(CSc1nncc(=O)[nH]1)Nc1cccc([N+](=O)[O-])c1,.,-13,-4,5,5,100*
NC(=O)C1CCN(c2nc(-c3ccc4c(c3)OCCO4)cs2)CC1,-5,.,0,.,.,98*
CN1C(=O)CC(N2CCN(c3ccccc3)CC2)C1=O (centres undefined),-5,-7,0,-1,4,94*
Cc1ccc(C(=O)N/C(=C/c2ccco2)C(=O)Nc2cccc(C(=O)O)c2)cc1,-7,4,-2,.,30*,?
O=C(N/N=C/c1ccco1)c1cc(-c2cccs2)[nH]n1,0,8,2,-3,-2,18
Cc1ccc(N2CC(C(=O)OCC(=O)Nc3ccc(F)cc3F)CC2=O)cc1 (centres undefined),-6,.,-7,2,.,.
O=C(c1ccccc1)N1CCN(c2ccc(N3CCOCC3)nn2)CC1,-14,-7,0,1,.,0
Cc1ccc(-c2c(=O)n(O)c3ccccc3[n+]2[O-])cc1,-29,4,.,4,9,-22
Cc1[nH]n(-c2ccccc2)c(=O)c1/C=N/N(C)c1ccccc1,-5,17,2,-3,-14,82*
O=C(NC(c1ccc(F)cc1)c1ccc2ccccc2n1)C1CCN(Cc2cccc(C(F)(F)F)c2)CC1 (centres undefined),-5,.,.,.,.,.
CCCCCC(=O)NNC(=S)NC(=O)c1ccc([N+](=O)[O-])cc1,-6,-13,-10,-1,31*,88*
COc1cc(C2C(C#N)=C(N)Oc3cc(O)ccc32)cc2c1OCO2 (centres undefined),.,-3,-4,0,7,61
SMILES,CaV13 FRET inh,PolyA inh,IDE cell inh,IDE act,PfM18AAP inh,ALR inh
Cc1ccc(NNS(=O)(=O)c2ccc(C)cc2)cc1,-5,15,-3,-2,7,98*
Cc1cc(NC(=O)Nc2cccc(C)c2C)no1,-7,1,-1,6,2,99*
O=C1CSC(c2ccccn2)N1c1ccc(F)cc1F (centres undefined),3,-11,-3,1,-3,-5
CCOC(=O)Nc1ccc2c(c1)N(C(=O)OC)c1ccccc1CC2,-5,-20,4,7,-8,7
CC1CCc2sc3c(c2C1)c(=O)n(CC(=O)O)c(=O)n3Cc1ccc(Cl)cc1 (centres undefined),-18,4,3,2,0,.
Cc1ccc(NC(=S)NC(=O)c2c(-c3ccccc3Cl)noc2C)cc1,-6,-1,2,-10,12,.
O=C(Nc1ccc(O)cc1)c1cc(S(=O)(=O)N2CCCC2)ccc1Cl,-6,-3,2,0,3,99*
CC(C)NC(=O)CN1CCC(c2ccccc2)C(O)C1 (centres undefined),-4,-5,-2,4,3,-6
CN(C)S(=O)(=O)c1cccc(NC(=S)N/N=C/C(c2ccccc2)c2ccccc2)c1,-5,-6,3,2,32*,13
CCN(CC)c1ccc(CNc2ccc3c(c2)ncn3CC)cc1,-4,1,2,.,15,98*
CN(C)CCP(=O)(c1ccccc1)c1ccccc1,-5,9,0,5,-5,-8
C=CCNCCOCCOc1ccc(C)cc1Br,-3,-9,-1,1,4,-2
O=S1(=O)NC(=NCCOCCO)c2ccccc21,7,-19,-4,-4,-2,-2
CCn1c(CSc2nc3ccccc3[nH]2)n[nH]c1=S,-7,15,2,-7,-12,96*
COC(CNC(=O)CSCc1nc(-c2ccc(SC)cc2)oc1C)OC,-3,-9,-4,-3,-4,99*
O=S1(=O)N[C@H](Cc2ccccc2)COc2cc(Br)ccc21,-5,.,.,.,.,.
N#C/C(=C\c1cccs1)c1nc2ccccc2[nH]1,-19,1,-2,5,1,.
CCCc1cc(=O)n2[nH]cc(-c3ccc(Cl)cc3)c2n1,7,-3,.,1,1,99*
Cc1cccc(S(=O)(=O)N2C[C@@H](O)COC[C@@H]3O[C@H](CC(=O)NCCCN4CCOCC4)CC[C@H]32)c1,-7,.,.,.,.,.
O=C(O)c1ccccc1C(=O)NNc1ccc(Cl)cc1,-5,-42,5,5,2,99*
CC(=O)N1CCN(c2ccc(NCc3ccco3)cc2)CC1,-5,.,2,7,.,99*
CCCCCNC(=O)c1nc(-c2c(F)cccc2F)oc1-c1ccccc1,-8,.,.,.,.,.
O=C(NCc1n[nH]c(=S)n1-c1ccc([N+](=O)[O-])cc1)c1ccc(S(=O)(=O)N2CCOCC2)cc1,20,27,0,4,22,.
O=C1N[C@@H](Cc2cn(S(=O)(=O)c3ccccc3)c3ccccc23)C(=O)N[C@H]1Cc1ccccc1,-11,0,-1,6,.,18
